An excerpt weighted towards active compounds, which were near 5.7% of everything screened.
RORg inh – inhibitors of mouse ROR gamma transcriptional activity; P51450; Drosophila S2 Gal4-RORgamma UAS-luciferase reporter, 20 h; Potency, µM (doses to about 53.6 µM), inactives show at the highest dose activity change, negative = inhibition, most hits filed as inhibitors; 5.4% of 310,000 active; also: nearly all actives have a fitted effect of over 60% in size
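Read-out: Photinus luciferase luminescence; inhibitors lower reporter signal. Insect Schneider cells with Gal4-ROR gamma fusion under metallothionein promoter, UAS reporter; 700 uM final copper sulfate induction, 20 hr, ambient temperature.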
NPSR antag – neuropeptide S receptor (human) antagonism, cAMP; 1% of 220,000 active; CHO-NPSR cells, cAMP TR-FRET, antagonist mode; Q6W5P4; AID 1461; Potency, µM (titrated, usually from 38.3 µM), without a hit: top-dose activity change, negative = inhibition, usual class: inhibitors; also: nearly all actives have a fitted effect of over 50% in size
Target sequence (Q6W5P4 whole entry, looked up): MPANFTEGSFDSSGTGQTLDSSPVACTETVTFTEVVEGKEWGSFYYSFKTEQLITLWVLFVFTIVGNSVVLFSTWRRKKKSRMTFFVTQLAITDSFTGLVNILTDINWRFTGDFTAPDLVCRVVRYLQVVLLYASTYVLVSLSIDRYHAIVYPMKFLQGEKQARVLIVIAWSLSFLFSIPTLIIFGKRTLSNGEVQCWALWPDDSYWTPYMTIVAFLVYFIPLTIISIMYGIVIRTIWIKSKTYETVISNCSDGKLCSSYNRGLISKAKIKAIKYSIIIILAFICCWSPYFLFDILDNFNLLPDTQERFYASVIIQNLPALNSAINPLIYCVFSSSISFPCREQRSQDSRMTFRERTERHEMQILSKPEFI
VP16 counter – inhibits Gal4-VP16 luciferase reporter, ROR gamma counter-screen. Drosophila S2 Gal4-VP16 UAS-luciferase, luminescence, 20 h. Potency, µM (titrated, usually from 53.6 µM), for the others: at the top dose activity, negative = inhibition, actives largely listed as inhibitors. 3.5% of 310,000 active;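 also: Gal4-VP16 expression switched on by copper sulfate through the metallothionein promoter; nearly all actives have a fitted effect of over 50% in size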
B2AR arrestin – beta2AR (human) beta-arrestin recruitment activity. 0.02% of 330,000 active. AID 492947. beta-arrestin recruitment to beta2AR, cell-based reporter. P07550. Potency, µM (top dose mostly 46.1 µM), for inactives: top-dose activation, usual class: activators;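 also: 0% = DMSO controls and full agonism = EC100 isoproterenol or metaproterenol; nearly all actives have a fitted effect of over 65% in size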
The depositor's hits bear a star; ? = inconclusive; · = no result shown; [ ] = remark or other dose. Calls follow the shape of the dose curve; as a rule, active = well fitted curve in the direction sought with a large enough effect; inconclusive = small, poorly fitted or top-dose-only effect, or another doubt; inactive = no such curve, though single readings can be large; an effect the other way counts as inactive or inconclusive. Unless noted, % is scaled to controls: 0 for no effect and ±100 for the full control effect; potency is read from the fitted curve at half-maximal effect.

SMILES	RORg inh	NPSR antag	VP16 counter	B2AR arrestin
CC1CCC(N2CCN(C(=O)c3ccccc3F)CC2)CC1 (stereo not given)	-10%	·	-15%	0%
O=C(CNC(=O)c1cccc(Br)c1)N/N=C/c1cccs1	?	·	-4%	0%
CCCCCCCN[C@H]1CCC[C@@H]1CCCCCCC(=O)O	1%	·	-2%	·
Cc1ccc(C(=O)c2c(C)oc3c2C(=O)C(=O)c2ccccc2-3)cc1	5µM*	-29%[46.1 µM]	3.5µM*	0%
C[C@H](Cc1ccccc1)Nc1ncnc2c1ncn2[C@@H]1O[C@H](CO)[C@H](O)[C@H]1O	·	10%[46.1 µM]	·	·
CCCCCCCCCCCCCCCC(=O)OC[C@H](O)[C@H]1OC[C@@H](O)[C@@H]1O	-11%	·	-4%	·
O=C(NC(c1ccccc1)c1cc(Cl)c2cccnc2c1O)c1cccnc1 (stereo not given)	0.63µM*	-18%	0.79µM*	0%
O=C(/C=C/c1ccc([N+](=O)[O-])s1)N1CCCCC1	11µM*	-28%	?	0%
CCCCCC/C(=N/O)c1ccccn1	5µM*	-14%[46.1 µM]	16µM*	-1%
O=C(NC(=S)Nc1cc(Cl)ccc1N1CCOCC1)c1ccccc1[N+](=O)[O-]	3.5µM*	·	3.5µM*	-1%
COc1cc2c(cc1OC)C(/C=C/c1ccc(OC)c(OC)c1OC)=NCC2	-28%	·	?	·
Cc1cc(F)ccc1S(=O)(=O)N1CCCOC1CNC(=O)C(=O)NC1CCCC1 (stereo not given)	-1%	·	-17%	0%
COc1ccc(C(=O)N=c2nc3ccccn3s2)cc1	2.2µM*	-10%[46.1 µM]	4µM*	-1%
O=C(O)c1ccc(NC(=S)NCc2ccccc2)cc1	-35%	·	7%	-1%
S=c1[nH]nc(-c2cccnc2)n1/N=C/c1ccccc1	?	-21%	-9%	1%
CCOc1ccc(CCNC(=O)CCC(=O)N2CCOc3ccccc32)cc1OCC	18%	·	2%	0%
COc1ccc(N(CC(=O)NCCSc2ccccn2)S(=O)(=O)c2ccccc2)c(OC)c1	16%	·	3%	0%
COCCCNC(=O)CC(NS(=O)(=O)c1ccc(Cl)cc1)c1ccc(OC)cc1 (stereo not given)	5%	-3%[46.1 µM]	0%	0%
C/C(=N/Nc1nc(-c2ccccc2)cc(-c2ccccc2)n1)c1ccc(N)cc1	10µM*	-21%[46.1 µM]	?	-1%
Cc1ccccc1OCc1n[nH]c(=S)n1Cc1ccccc1	3.5µM*	5%	?	0%
C/C(=N\N=C1/NC(=O)C(C)S1)c1ccco1 (stereo not given)	11µM*	13%	-18%	0%
O=C(NNC(=S)Nc1ccccc1C(F)(F)F)C1CC1	20µM*	-35%	6%	0%
Cc1onc(-c2ccccc2)c1C(=O)Nc1ccc(Cl)c(S(=O)(=O)N2CCOCC2)c1	·	·	·	-1%
c1ccc2[nH]c(NC3=NCCC3)nc2c1	2.8µM*	7%[46.1 µM]	11µM*	0%
Cc1noc(C)c1C(=O)N1CCC2(CC1)CN(Cc1cc(C(F)(F)F)cc(C(F)(F)F)c1)C2	25%	·	-1%	·
SMILES	RORg inh	NPSR antag	VP16 counter	B2AR arrestin
Cc1cc(NC(=O)c2c(-c3c(F)cccc3Cl)noc2C)no1	-6%	10%	0%	0%
O=S(=O)(c1ccccc1)N(CC1CO1)c1cccc2ccccc12 (stereo not given)	?	15%	16%	-1%
CC(=O)OCC1OC(C#Cc2ccc(Cl)cc2)C=CC1OC(C)=O (stereo not given)	1%[10 µM]	·	-15%[10 µM]	·
COc1ccc(NC(=O)c2ccc(-c3ccc(-c4noc(C)n4)cc3C)cc2)cc1N1CCN(C)CC1	20µM*	?	32µM*	0%
COc1ccccc1NC(=S)NC(=O)Cc1ccc(Cl)cc1	7.1µM*	·	4.5µM*	-1%
COc1ccccc1-c1nc(=S)c(C(C)=O)c(C)[nH]1	5.6µM*	-10%	?	2%
O=C(O)c1ccc(N/N=C/c2cc(Br)cs2)cc1	6.3µM*	·	1µM*	0%
CCCCNC(=S)NNC(=O)c1cc(-c2ccncc2)nc2ccccc12	11µM*	·	-19%	-1%
COc1ccccc1N=Nc1ccc(O)c2ncccc12	2.8µM*	·	3.2µM*	9%
[O-][n+]1onc2c1CCc1c-2nn(-c2ccccc2Cl)[n+]1[O-]	6.3µM*	?	3.2µM*	0%
Cc1ccc(S(=O)(=O)N2CCOCC2)cc1C(=O)NCC1CCCO1 (stereo not given)	0%	·	0%	-1%
CC1=N/C(=C\c2ccc3c(c2)OCO3)C(=O)N1c1ccc(C(=O)O)cc1	33%	-25%	-3%	0%
Cc1cc(O)c(C)c2sc(N)nc12	15%	·	3%	·
S=C(NCC1CCCCC1)Nc1ccc(Oc2ccccc2)cc1	2.8µM*	-55%	5µM*	0%
Cc1ccc(C(=O)Nc2ccc3ccccc3c2)cc1	6.3µM*	·	11µM*	-1%
CC(C)(C)C1CCC(=NNC(=S)NCc2ccccc2)CC1 (stereo not given)	10µM*	-40%	?	6%
Cc1cc(C)cc(Nc2ncc3c(n2)CCCC3=O)c1	11µM*	-6%[46.1 µM]	11µM*	0%
O=C(N/N=C/c1ccncc1)c1cc2ccccc2cc1O	?	·	-12%	0%
COc1cc(/C=N/Nc2nc(=O)[nH]nc2C)ccc1O	11µM*	-18%	-13%	3%
COc1ccc2nc(Cl)c(/C=N/Nc3ccccn3)cc2c1	11µM*	-23%	?	0%
CC(C)(C)OC(=O)[C@H](Cc1ccccc1)NC(=O)c1[nH]cnc1C(=O)Nc1ccc(Cl)cc1	4µM*	?	8.9µM*	-1%
CCOc1ccccc1C(=O)NC(C(=O)OCC(=O)Nc1nnc(-c2ccccc2)o1)C(C)C (stereo not given)	2.2µM*	-7%[46.1 µM]	5µM*	0%
CC1=NNC(=O)/C1=C\c1cn(-c2ccccc2)nc1-c1ccccc1	1.1µM*	13µM*	2%[10 µM]	0%
Cc1ccccc1Nc1c(-c2ccccn2)nc2ccccn12	31%	-50%	-3%	0%
Cc1occc1C(=O)NNC(=O)c1ccccc1Br	6%	2%	-14%	-1%
SMILES	RORg inh	NPSR antag	VP16 counter	B2AR arrestin
Cc1nnc(NC(=O)c2nc(S(=O)(=O)Cc3ccccc3)ncc2Cl)s1	7.9µM*	·	13µM*	0%
CCOc1ccc(/C=N/NC(=O)Nc2ccccc2)cc1	-8%	-14%	0%	0%
CC(=O)c1ccc(NC(=S)NC(=O)/C=C/c2ccco2)cc1	10%[1.91 µM]	·	?	0%
CCn1cc(C2=NC(C(C)C)CO2)c2ccccc21 (stereo not given)	10µM*	-6%[46.1 µM]	?	0%
CN(c1ccc(C(=O)Nc2nccs2)cc1)S(=O)(=O)c1ccccc1	2.8µM*	?	-1%[0.365 µM]	0%
O=C(CN1C(=O)/C(=C/c2ccc(Cl)cc2)SC1=S)NC1C=CS(=O)(=O)C1 (stereo not given)	-25%	·	?	0%
Nc1ccc(S(=O)(=O)NCc2ccccc2)cc1	23%	·	-1%	·
CN1C(=O)/C(=C/c2ccccc2OCc2cccc(F)c2)NC1=S	4µM*	-30%[46.1 µM]	3.2µM*	-1%

High-throughput results from PubChem BioAssay.
